Inconclusive results are not listed. Activity calls are given as the source filed them. Unless noted, calls come from the whole dose curve; as a rule, active = well fitted curve in the direction sought with a large enough effect; inconclusive = small, poorly fitted or top-dose-only effect, or another doubt; inactive = no such curve, though single readings can be large; an effect the other way counts as inactive or inconclusive.

Results on 7 compounds are retold here after PubChem BioAssay (NCATS).

A short description of experiment [1]: Cell Viability - MRC5 (AID 434; calls by dose curve;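 note: potency is the fitted concentration of half-maximal effect; cells exposed to compound for 40 hours at 37 °C; potency reflects cytotoxicity seen as loss of intracellular ATP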). The settings on record: MRC5 lung fibroblast viability, qHTS. The method in brief:
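Decrease in intracellular ATP, quantified by luciferase light output, reflects compound toxicity toward MRC5 cells exposed for 40 hr in complete culture medium. Concentration-response curves, scaled between DMSO and 100 uM tamoxifen, gave AC50 values.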
For orientation: In qHTS, concentration-response curves come from the screen itself.

The nature of experiment [2]: Cell Viability - SK-N-SH (AID 435; calls by dose curve;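 note: potency is the fitted concentration of half-maximal effect; compound exposure lasted 40 h at 37 °C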). Particulars: SK-N-SH neuroblastoma cell viability qHTS. The method in brief: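 Human neuroblastoma line, 40 h exposure at 37 °C, ATP quantified via luciferase luminescence; DMSO and 100 uM tamoxifen define 0 and 100% inhibition for AC50 fitting.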
Experiment [3] in a line: Cellular Toxicity (caspase-3) Jurkat (AID 655).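 Note: cells exposed to compound for 16 h at 37 °C before reading.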 The settings on record: Jurkat caspase-3 activation, luminescence; caspase-3 activation: at 92.2 µM (top of the series), DMSO = 0%, tamoxifen = 100%. The method in brief:
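qHTS in human Jurkat T-cell leukemia line: 16 hr compound treatment at 37 °C, caspase-3/7 activity measured by Caspase-Glo luminescence. AC50 derived from Hill equation.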

Experiment [4] is described as follows: Cellular Toxicity (caspase-3) HUV-EC-C (AID 656).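 Note: cells exposed to compound for 16 h.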 Particulars: HUV-EC-C cells, caspase-3 activation (apoptosis), vehicle = 0, 100 µM tamoxifen = 100%; series mostly up to 92.2 µM. The gist of the method:
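Concentration-dependent caspase 3/7 induction was assessed in HUV-EC-C cells exposed for 16 hours. Data scaled between DMSO and tamoxifen (100 uM) controls.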

Experiment [5] can be described thus: Cellular Toxicity (caspase-3) H-4-II-E (AID 663).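 Note: cells exposed to compound for 16 hr before readout.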 Particulars: H-4-II-E rat hepatoma; Potency: caspase-3 activation; series mostly up to 92.2 µM. The method in brief:
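Caspase 3/7 activation measured in H-4-II-E cells in complete culture medium after 16 hr treatment at 37 °C, using luciferase-coupled substrate readout; AC50 values come from Hill-equation fits of normalized concentration-response data.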

For experiment [6], the target named is Cytochrome P450 3A4 (Homo sapiens) (UniProt P08684). The experiment can be described thus: qHTS Assay for Inhibitors and Substrates of Cytochrome P450 3A4 (AID 884). Note: nearly all actives have a fitted effect of over 50% in size. Note: potency is the fitted concentration of half-maximal effect. Particulars: recombinant CYP3A4, Luciferin-PPXE luminescence; series mostly up to 57.1 µM. The method in brief:
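Luminescent readout of luciferin produced by CYP3A4 (20 nM) dealkylation of Luciferin-PPXE, 25 uM (its KM). NADPH-driven reaction ran 60 min at RT after 10 min compound preincubation; data scaled to 57 uM ketoconazole as 100% inhibition.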

A short description of experiment [7]: MultiTox-Fluor Cytotoxicity Assay - LYMP1-001 - Live Cells (AID 947).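 Note: 0% = DMSO only and full inhibition = tetraoctylammonium bromide control.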 Particulars: LYMP1-001 lymphoblastoid cells, live-cell protease fluorescence viability; series mostly up to 92.2 µM.
The nature of experiment [8]: Cell Viability - LYMP1-002 - Assay at 16 hr (AID 948).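 Note: 0% = DMSO alone and full effect = 92 µM tetraoctylammonium bromide.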 Particulars: LYMP1-002 lymphoblastoid cell viability; series mostly up to 92.2 µM. The gist of the method:
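In this qHTS, lymphoblastoid LYMP1-002 cells (human) receive compounds for 16 hr at 37 C. Viability is taken from CellTiter-Glo ATP luminescence, and AC50 derives from standard Hill fits.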

Experiment [9] can be described thus: Cell Viability - LYMP2-004 (AID 966).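 Note: cells exposed to compound for 24 h; plate controls were DMSO only for no effect and tetraoctylammonium bromide control for full effect; nearly all actives have a fitted effect of over 65% in size.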 The settings on record: LYMP2-004 lymphoblastoid cell viability, qHTS; series mostly up to 92.2 µM. The method in brief: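 qHTS cytotoxicity: human lymphoblastoid line, 24 hr compound treatment, 37 C, complete medium. Viability read as cellular ATP via luciferase luminescence; tetraoctylammonium bromide served as positive control.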

Experiment [10] in a line: Cell Viability - LYMP2-015 (AID 971).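 Note: cells exposed to compound for 24 h; 0% = DMSO only and full effect = 92 µM tetraoctylammonium bromide; nearly all actives have a fitted effect of over 55% in size.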 Particulars: LYMP2-015 lymphoblastoid cell viability; series mostly up to 92.2 µM. The method in brief: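 Cells are seeded at 2500 per well and incubated 5 hr at 37 C. Compounds are added across a concentration series for 24 hr at 37 C. CellTiter-Glo is added, and luminescence is read after 30 min at room temperature.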
Experiment [11] can be described thus: Cell Viability - LYMP2-019 (AID 973).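 Note: cells exposed to compound for 24 h at 37 °C; 0% = DMSO alone and full effect = 92 µM tetraoctylammonium bromide; nearly all actives have a fitted effect of over 55% in size.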 Particulars: LYMP2-019 lymphoblastoid cell line viability; series mostly up to 92.2 µM. The method in brief:
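Cytotoxicity is scored as a concentration-dependent drop in cellular ATP after cells (2500/well) receive compound for 24 hr at 37 C. Tetraoctylammonium bromide serves as positive control.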

Experiment [12] can be described thus: Cell Viability - LYMP2-007 (AID 979).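 Note: cells exposed to compound for 24 h before reading; 0% = DMSO only and the negative end = 92 µM tetraoctylammonium bromide; nearly all actives have a fitted effect of over 60% in size.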 Particulars: LYMP2-007 lymphoblastoid cell viability; series mostly up to 92.2 µM. The method in brief: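 Cells are seeded at 2500 per well and rested 5 hr. Compounds are then added over a concentration series for 24 hr at 37 C. CellTiter-Glo is added for 30 min at room temperature before luminescence reading.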
The nature of experiment [13]: Cell Viability - LYMP2-008 (AID 980).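 Note: cells exposed to compound for 24 h at 37 °C; % is set by controls: 0 for no effect and ±100 for the full control effect; nearly all actives have a fitted effect of over 60% in size.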 The settings on record: LYMP2-008 lymphoblastoid cell viability, qHTS; series mostly up to 92.2 µM. The gist of the method:
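Cells seeded at 2500/well and rested 5 hr at 37 C; compounds added over a concentration range and incubated 24 hr at 37 C; CellTiter-Glo added, 30 min at room temperature; luminescence read and AC50 fitted with Hill model.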

The nature of experiment [14]: Cell Viability - LYMP2-014 (AID 983).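 Note: cells exposed to compound for 24 h at 37 °C; plate controls were DMSO only for no effect and 92 µM tetraoctylammonium bromide for full effect; nearly all actives have a fitted effect of over 50% in size.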 Particulars: LYMP2-014 lymphoblastoid cells, viability qHTS; series mostly up to 92.2 µM. The gist of the method: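 Cells are plated at 2500/well and left 5 hr at 37 C. Compounds are added across a concentration range and incubated 24 hr at 37 C in complete medium. CellTiter-Glo is added, and luminescence is read after 30 min at room temperature.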

Experiment [15] can be described thus: Cell Viability - LYMP2-018 (AID 985).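 Note: compound exposure lasted 24 hr at 37 °C; plate controls were DMSO only for no effect and tetraoctylammonium bromide at 92 µM for full effect; nearly all actives have a fitted effect of over 50% in size.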 The settings on record: LYMP2-018 lymphoblastoid cells, viability (qHTS); series mostly up to 92.2 µM. The method in brief: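 Seed 2500 lymphoblastoid cells per well, incubate 5 hr at 37 C, add compound and incubate 24 hr at 37 C, add CellTiter-Glo, wait 30 min at room temperature, then read luminescence.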
Experiment [16] is described as follows: Cell Viability - LYMP2-020 (AID 986).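 Note: cells exposed to compound for 24 h at 37 °C; plate controls were DMSO only for no effect and tetraoctylammonium bromide at 92 µM for full effect; nearly all actives have a fitted effect of over 55% in size.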 The settings on record: series mostly up to 92.2 µM. The gist of the method: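 Seed 2500 cells per well and incubate 5 hr at 37 C. Add compounds at a concentration series and incubate 24 hr at 37 C. Add CellTiter-Glo, wait 30 min at RT, read luminescence, and fit a Hill curve for AC50.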
Experiment [17] is described as follows: Cell Viability - LYMP2-022 (AID 987). Note: nearly all actives have a fitted effect of over 55% in size. Note: potency is the fitted concentration of half-maximal effect. The settings on record: LYMP2-022 lymphoblastoid cell viability; series mostly up to 92.2 µM. The method in brief:
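Cells were seeded at 2500 per well, rested 5 hr at 37 C, and treated with titrated compounds for 24 hr at 37 C. Cellular ATP was then quantified by luciferase luminescence, and AC50 values were derived from Hill-modelled concentration-response curves.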

Experiment [18] in a line: Cell Viability - LYMP2-026 (AID 989).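 Note: cells exposed to compound for 24 h at 37 °C; % is set by controls: 0 for no effect and ±100 for the full control effect; nearly all actives have a fitted effect of over 50% in size.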 Particulars: LYMP2-026 lymphoblastoid cell viability, qHTS; series mostly up to 92.2 µM. The gist of the method:
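Cells are seeded at 2500 per well and held 5 hr at 37 C. Compounds are added in concentration series for 24 hr, then CellTiter-Glo reagent is applied and luminescence read.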

The nature of experiment [19]: qHTS assay for small molecule antagonists of retinoid X receptor alpha signaling (AID 588546).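 Note: cells stimulated with 9-cis-retinoic acid as agonist; % is set by controls: 0 for no effect and ±100 for the full control effect.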 Particulars: HEK293T RXRa-UAS-bla, beta-lactamase ratio, antagonist mode; measured here: W530 green channel, cytotoxicity proxy. The method in brief:
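Beta-lactamase reporter inhibition, read as CCF4 fluorescence ratio (ex 405, em 460/530 nm) after 2 h at RT. HEK293T UAS-bla cells, 2500/well, were stimulated with 9-cis-RA at 500 or 100 nM final alongside test compound for 18 h at 37 C.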

The target of experiment [20] is Voltage-gated inwardly rectifying potassium channel KCNH2 (Homo sapiens) (UniProt Q12809). The experiment can be described thus: qHTS Assay for Small Molecule Inhibitors of the Human hERG Channel Activity (AID 588834). Note: potency is the fitted concentration of half-maximal effect. The settings on record: U2OS BacMam hERG, FluxOR thallium flux fluorescence; series mostly up to 92.2 µM. The method in brief:
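Homogeneous FluxOR thallium flux assay using hERG-expressing U2OS cells (BacMam). Compound treatment about 10 minutes preceded stimulation; reduced fluorescence taken as channel block.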

Sequence of Cytochrome P450 3A4 (Homo sapiens) (P08684 whole entry, looked up): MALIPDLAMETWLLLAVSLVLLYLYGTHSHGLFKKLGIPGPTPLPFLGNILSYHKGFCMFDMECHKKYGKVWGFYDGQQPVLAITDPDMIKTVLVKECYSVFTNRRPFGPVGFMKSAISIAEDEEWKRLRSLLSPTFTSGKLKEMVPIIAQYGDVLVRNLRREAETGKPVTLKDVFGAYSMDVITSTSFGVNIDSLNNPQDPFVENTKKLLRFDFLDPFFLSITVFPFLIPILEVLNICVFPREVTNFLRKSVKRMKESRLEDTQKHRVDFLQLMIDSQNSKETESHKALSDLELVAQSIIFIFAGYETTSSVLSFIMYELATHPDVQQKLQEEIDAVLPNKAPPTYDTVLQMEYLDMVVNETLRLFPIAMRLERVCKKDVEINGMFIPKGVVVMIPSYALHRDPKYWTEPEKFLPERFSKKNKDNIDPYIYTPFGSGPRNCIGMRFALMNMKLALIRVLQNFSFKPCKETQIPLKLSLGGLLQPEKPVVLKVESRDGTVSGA
Sequence of Voltage-gated inwardly rectifying potassium channel KCNH2 (Homo sapiens) (Q12809 whole entry, looked up): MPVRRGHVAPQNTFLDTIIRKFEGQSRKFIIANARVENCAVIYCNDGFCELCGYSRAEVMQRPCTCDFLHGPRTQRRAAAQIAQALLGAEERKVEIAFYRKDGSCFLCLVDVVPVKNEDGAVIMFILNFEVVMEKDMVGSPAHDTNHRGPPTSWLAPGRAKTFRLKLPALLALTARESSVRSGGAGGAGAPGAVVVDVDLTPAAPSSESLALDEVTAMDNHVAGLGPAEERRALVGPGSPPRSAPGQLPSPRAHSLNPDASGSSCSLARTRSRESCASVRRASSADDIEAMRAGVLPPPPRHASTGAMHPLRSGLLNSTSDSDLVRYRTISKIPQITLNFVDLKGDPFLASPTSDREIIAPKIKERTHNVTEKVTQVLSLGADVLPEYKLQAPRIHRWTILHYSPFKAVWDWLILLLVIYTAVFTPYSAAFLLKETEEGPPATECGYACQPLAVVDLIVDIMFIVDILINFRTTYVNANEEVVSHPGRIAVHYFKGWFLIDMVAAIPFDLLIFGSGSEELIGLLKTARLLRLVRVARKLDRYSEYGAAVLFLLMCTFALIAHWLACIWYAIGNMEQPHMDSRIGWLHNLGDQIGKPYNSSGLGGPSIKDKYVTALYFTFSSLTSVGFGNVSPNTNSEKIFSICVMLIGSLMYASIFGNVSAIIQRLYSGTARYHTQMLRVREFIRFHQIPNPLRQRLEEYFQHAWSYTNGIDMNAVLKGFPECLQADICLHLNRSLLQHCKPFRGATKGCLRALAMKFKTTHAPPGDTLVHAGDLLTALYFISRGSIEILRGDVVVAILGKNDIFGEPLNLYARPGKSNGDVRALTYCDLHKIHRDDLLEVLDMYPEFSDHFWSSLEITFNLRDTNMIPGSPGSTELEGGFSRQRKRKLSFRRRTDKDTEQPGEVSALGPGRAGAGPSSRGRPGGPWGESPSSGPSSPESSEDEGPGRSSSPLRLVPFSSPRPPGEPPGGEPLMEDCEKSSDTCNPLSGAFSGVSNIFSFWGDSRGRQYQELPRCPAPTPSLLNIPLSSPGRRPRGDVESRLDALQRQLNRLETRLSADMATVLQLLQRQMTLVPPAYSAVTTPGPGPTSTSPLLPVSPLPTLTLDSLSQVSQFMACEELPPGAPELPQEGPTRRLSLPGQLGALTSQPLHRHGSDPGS

Take `COc1c(C(C)(C)C)cc([N+](=O)[O-])c(C)c1[N+](=O)[O-]`: the Potency in experiment [1] is > 92 µM (inactive); in experiment [2] it was > 92 µM (inactive); in experiment [20], 31.6 µM (active). Further, the caspase-3 activation in experiment [3] was -1.52% (inactive). Moreover, the compound was called inactive in experiment [4], in experiment [7] and in experiment [8]. Besides, the Potency result in experiment [5], in experiment [6], in experiment [9], in [10], in experiment [11] and in experiment [12] was “inactive” throughout. Also, the Potency entry in [13], in [14], in experiment [15], in experiment [16], in experiment [17] and in experiment [18] was “inactive” each time. For the same compound, in experiment [19], the max response was -1.47%.
As to `CN(C)c1ccc(N(C)C)cc1`, the figures for the Potency in [1], in experiment [2] and in experiment [17] were > 92 µM (inactive), > 92 µM (inactive) and 39.8 µM (active), respectively. The caspase-3 activation in experiment [3] is 1.91% (inactive). Further, the result in [4], in experiment [7] and in experiment [8] was inactive. Moreover, the Potency result in experiment [5], in experiment [6], in experiment [18] and in [20] was “inactive” throughout. For the same compound, the max response in [19] was -9.82%.
Consider `Nc1c(Br)cc([N+](=O)[O-])cc1[N+](=O)[O-]`, for which the Potency in experiment [1] and in experiment [2] was > 92 µM (inactive) throughout. For the same compound, the outcome in experiment [4], in experiment [7] and in experiment [8] was inactive. Moreover, the Potency entry in experiment [5], in experiment [9], in experiment [10], in [11], in experiment [12] and in [13] was “inactive” each time. Further, the Potency entry in experiment [14], in [15], in experiment [16], in [17], in [18] and in experiment [20] was “inactive” each time.
On to `Nc1ccc(Cc2ccc(N)c(Cl)c2)cc1Cl`, for which the values for the Potency in experiment [1], in experiment [2] and in [6] were > 92 µM (inactive), > 92 µM (inactive) and 5.01 µM (active), respectively. In experiment [3], the caspase-3 activation is 25.3% (inactive). The Potency result in [5], in [9], in experiment [10], in [11], in experiment [12] and in experiment [13] was “inactive” throughout. Moreover, the Potency entry in [14], in experiment [15], in experiment [16], in experiment [17] and in experiment [18] was “inactive” throughout. Also, the compound was called inactive in experiment [7] and in experiment [8]. Further, the max response in experiment [19] was -5.52%.
For the compound `CCCC[N+](=O)[O-]`, the Potency in experiment [1] and in experiment [2] was > 92 µM (inactive) in each case. Also, the caspase-3 activation in experiment [3] was 102% (active). Besides, the compound was called inactive in experiment [4], in [7] and in [8]. Moreover, the Potency result in [5], in experiment [6], in experiment [9], in experiment [10], in experiment [11] and in experiment [13] was “inactive” throughout. The Potency result in experiment [14], in experiment [15], in experiment [16], in experiment [17], in [18] and in experiment [20] was “inactive” in each case. For the same compound, the max response in experiment [19] is -4.37%.
As for `COC(C)(C)C`, the Potency in experiment [1] and in [2] was > 92 µM (inactive) in each case. The compound was called inactive in experiment [4], in experiment [7] and in experiment [8]. In addition, the Potency entry in [5], in experiment [6], in experiment [9], in experiment [10], in [11] and in [12] was “inactive” throughout. Moreover, the Potency result in experiment [13], in experiment [14], in experiment [15], in [16], in experiment [17] and in experiment [18] was “inactive” throughout. Moreover, the Potency entry in experiment [20] is “inactive”. Further, the max response in experiment [19] was -12.9%.
In the case of `COP(=S)(OC)SCn1nnc2ccccc2c1=O`, the caspase-3 activation in experiment [3] is -1.97% (inactive). The outcome in experiment [4], in [7] and in experiment [8] was inactive. In addition, the Potency result in [5], in experiment [10], in experiment [11], in experiment [12], in [13] and in [14] was “inactive” throughout. The Potency entry in [15], in experiment [16], in experiment [17], in experiment [18] and in [20] was “inactive” in each case. The Potency in experiment [6] was 7.94 µM (active).
